The source of these data is PubChem BioAssay AID504652 (National Center for Advancing Translational Sciences (NCATS), 2011).

Screen size: about 360,000 compounds; about 11,000 (3.1%) were called active. Many of the other results were omitted from the sample, so actives are more common in it than they were. Unmarked numbers belong to inactive results. No stated cut-off is given here; in the data, active means activity change below about -30%; inactive means the rest.
On the % scale 0 is the no-effect control and ±100 the full control effect.

In the assay the target is D(1A) dopamine receptor (Homo sapiens) (UniProt P21728). Kind of assay: Antagonist of Human D 1 Dopamine Receptor: qHTS. The settings on record: HEK293 TREx D1 cells, calcium flux, dopamine EC80; at 10 µM; stronger effect = lower value. The text has this: Dopamine receptors (DARs) are involved in the etiology and/or therapy of a number of neuropsychiatric and endocrine disorders. For instance, all receptor-based antiparkinsonian drugs work via stimulating the […] DAR subtype whereas all FDA-approved antipsychotic agents are antagonists of this receptor. […] There are three different types of allosteric modulators that we are seeking, two of which will stimulate or augment receptor signaling, allosteric agonists and potentiators, while the third, allosteric antagonists, will attenuate receptor signaling. The present primary screening assay measures compound antagonism after an EC80 addition of dopamine by tracking calcium flux in a […], inducible Hek293 Trex D1 cell line. NIH Chemical Genomics Center [NCGC] NIH Molecular Libraries Probe Centers Network [MLPCN] MLPCN Grant: NS064831-01 Assay Submitter (PI): David Sibley
D(1A) dopamine receptor (Homo sapiens), sequence (P21728 whole entry, looked up): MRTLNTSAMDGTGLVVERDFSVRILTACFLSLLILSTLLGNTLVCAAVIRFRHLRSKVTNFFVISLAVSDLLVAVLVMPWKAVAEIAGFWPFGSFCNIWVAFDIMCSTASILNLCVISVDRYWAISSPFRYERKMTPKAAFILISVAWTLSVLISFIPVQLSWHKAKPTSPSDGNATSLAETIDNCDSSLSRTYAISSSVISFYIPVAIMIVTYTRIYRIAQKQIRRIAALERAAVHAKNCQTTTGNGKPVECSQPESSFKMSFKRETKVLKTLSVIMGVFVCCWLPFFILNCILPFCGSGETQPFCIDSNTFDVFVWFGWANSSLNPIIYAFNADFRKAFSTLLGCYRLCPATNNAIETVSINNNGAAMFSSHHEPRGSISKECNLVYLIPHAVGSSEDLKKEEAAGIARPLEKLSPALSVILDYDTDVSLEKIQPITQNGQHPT
Freshly passaged cells are plated in 1536 well black, clear bottom plates at a density of 4000 cells/well in 3 ul of complete media containing 1x tetracycline inducer. After an overnight incubation at 30 C in 5% CO2, cells are loaded with 2 ul of the no wash Calcium Assay Kit (ABD Bioquest) and incubated at room temperature for 30 to 90 minutes. Agonist read: A 10 cycle (1 second/cycle) baseline measurement is taken and then the FDSS online 1536 pintool delivers 23 nl of compound library (as well as dopamine controls) to the plate. The plate is measured for kinetically at 1 cycle/sec for 180 seconds. Following the 180 second read, 1 ul of an EC80 (negative modulation assay) is delivered by an onboard pipette head. Measurements are taken kinetically for an additional 180 seconds.
(In general: In qHTS, concentration-response curves come from the screen itself.)
`Cc1ccccc1C(=O)N(Cc1ccc(N(C)C)cc1)CC1CCCO1` (stereo not given): the activity change, negative = inhibition was 12.9%.

`COCCCNC(=O)/C(C#N)=C/c1c(N2CCCCCC2)nc2ccccn2c1=O`: the activity change, negative = inhibition is 13.8%.

As to `COc1cccc(NC(=O)C(=O)NCC(c2ccc3c(c2)OCO3)N2CCN(C)CC2)c1` (stereo not given), the activity change, negative = inhibition is 27.8%.

For `COc1ccc(C)cc1Nc1nc2ccccc2c2nnc(C)n12`, the activity change, negative = inhibition was 1.83%.

For the molecule `COc1ccc(C(C)=O)cc1COc1ccc(Cl)c(C)c1`, the activity change, negative = inhibition is 0.455%.

For `CCOc1cc(NC(=S)NCc2ccco2)c(OCC)cc1NC(=O)c1ccco1`, the activity change, negative = inhibition is -1.48%.

On to `O=C(c1ccc(-c2ccccc2)cc1)C1CCCN(C(=O)c2cncs2)C1` (stereo not given), for which the activity change, negative = inhibition is -2.69%.

Consider `COc1ccc(OCC(O)CN(C)C(=O)C(C)Oc2ccccc2)cc1` (stereo not given), for which the activity change, negative = inhibition was -13.9%.

As to `CCc1ccc(C(CNc2nc(C(F)(F)F)nc3ccccc23)N(C)C)cc1` (stereo not given), the activity change, negative = inhibition was 26.8%.

For the molecule `CN(C(=O)CN(CCO)CC(=O)N(C)C(C)(C)Cc1ccccc1)C(C)(C)Cc1ccccc1`, the activity change, negative = inhibition was -97.3% (active).

For `CN1c2ccc(Cl)cc2-c2nc(SCC(=O)Nc3cc(F)ccc3F)ncc2S1(=O)=O`, the activity change, negative = inhibition was 24.7%.

With `COc1ccc(N(CC(=O)NC2CCCCCCC2)S(=O)(=O)c2c(C)nn(C)c2C)cc1`, the activity change, negative = inhibition is -2.1%.

On to `N#Cc1cccc(Nc2c3c(nc4ccccc24)CCCC3)c1`, for which the activity change, negative = inhibition is -36.2% (active).

As for `CN1CCN(S(=O)(=O)c2ccc(NC(=O)C3CCCO3)cc2)CC1` (stereo not given), the activity change, negative = inhibition was -2.7%.

As to `CCOC(=O)N1CCc2c(sc3c2c(=O)n(-c2ccc(CC)cc2)c(=O)n3C)C1`, the activity change, negative = inhibition is 5.44%.

On to `CCCS(=O)(=O)c1c(Nc2ccccc2C)sc(C(=O)c2ccccc2)c1N`, for which the activity change, negative = inhibition was 0.973%.

As for `COc1ccccc1Nc1nc(N)nc(N)c1S(=O)(=O)c1ccccc1`, the activity change, negative = inhibition is 3.62%.

Consider `Cc1ccccc1C(=O)NCc1nc(-c2ccc(Cl)cc2)no1`, for which the activity change, negative = inhibition is -7.49%.

As to `Cc1cc(F)ccc1NS(=O)(=O)c1ccc(-n2cccn2)cc1`, the activity change, negative = inhibition was -14%.

For the molecule `Cc1cccc(-c2nc(SCC(=O)Nc3cc(C)on3)c3c(=O)n(C)c(=O)n(C)c3n2)c1`, the activity change, negative = inhibition was -1.46%.

Consider `CCOC(=O)c1cn(CC)c2cc(F)c(F)cc2c1=O`, for which the activity change, negative = inhibition is -74.1% (active).

As for `O=C(Nc1cc(C(F)(F)F)ccc1Cl)c1ccc2c(c1)CCN2S(=O)(=O)c1ccccc1`, the activity change, negative = inhibition was 3.06%.

As for `CCN(CC)CCC(c1ccc2c(c1)OCO2)c1c(OC)cc(OC)c2c(-c3ccccc3)cc(=O)oc12` (stereo not given), the activity change, negative = inhibition was -32.2% (active).

Consider `CN(CC(=O)Nc1ccc(Cl)cc1)C(=O)c1ccc(COc2ccccc2)cc1`, for which the activity change, negative = inhibition is 3.34%.

For `CCC(C)Nc1oc(-c2ccc(COc3ccc(Cl)cc3)o2)nc1C#N` (stereo not given), the activity change, negative = inhibition was -2.28%.

On to `COc1ccc(OC)c(NC(=O)CN2CCCN(Cc3cc(C)ccc3C)S2(=O)=O)c1`, for which the activity change, negative = inhibition was 2.17%.

`Cc1ccc(NC(=O)CN2CCc3ccccc3C2)cc1C`: the activity change, negative = inhibition was -59.1% (active).

Turning to `Fc1ccccc1CNC(=S)Nc1ccc(Cl)cc1`, the activity change, negative = inhibition is -38.1% (active).

`O=C(Nc1ccc(O)c(-c2nc3ccccc3o2)c1)c1ccc(-c2cccc(Cl)c2)o1`: the activity change, negative = inhibition was 8.95%.

Consider `CC(C)(C)NCCCOc1ccc(Cl)cc1C(C)(C)C`, for which the activity change, negative = inhibition was -4.49%.

In the case of `Cc1ccc(C)c(S(=O)(=O)N2CC(=O)Nc3ccccc32)c1`, the activity change, negative = inhibition is -34.4% (active).

Consider `CCCSc1nc2[nH]ncc2c(=O)[nH]1`, for which the activity change, negative = inhibition is -32.5% (active).

For the molecule `COCCNS(=O)(=O)c1cc(-c2nn3c(C)nnc3c3ccccc23)ccc1C`, the activity change, negative = inhibition was -4.16%.

Take `CCc1nnc(NC(=O)c2ccc(S(=O)(=O)NC3CCCCC3)cc2)s1`: the activity change, negative = inhibition is 1.91%.

`CCOc1ccc(C(O)Cn2c(=N)n(CCN3CCCCC3)c3ccccc32)cc1` (stereo not given): the activity change, negative = inhibition is 3.59%.

Consider `O=C(CSc1nccn1C1CCCC1)Nc1cc(C(F)(F)F)ccc1Cl`, for which the activity change, negative = inhibition was -16%.

Take `NS(=O)(=O)c1ccc(CNC(=O)c2cnccn2)cc1`: the activity change, negative = inhibition was 9.99%.

In the case of `O=C(c1cc(-c2ccc(O)cc2)on1)N1CCOCC1`, the activity change, negative = inhibition was -2.21%.

Turning to `Cc1cccc(CC(=O)Nc2cccc(-c3cn4cccnc4n3)c2)c1`, the activity change, negative = inhibition is -7.29%.

Consider `CCCCOc1ccc(CNC(=O)c2ccc3c(c2)N(C)C(=O)C2CCCCN32)cc1` (stereo not given), for which the activity change, negative = inhibition was 20.7%.

`Cn1c(CC(=O)NNC(=O)c2ccccc2F)nc2ccccc21`: the activity change, negative = inhibition is -11.4%.

In the case of `CCOC(=O)c1ccc(NC(=O)Cn2cc(S(=O)(=O)Cc3ccccc3F)c3ccccc32)cc1`, the activity change, negative = inhibition is 16.6%.

For the molecule `COc1ccc(S(=O)(=O)NCc2cccn2Cc2cccc(C)c2)cc1Cl`, the activity change, negative = inhibition is -21.8%.

Consider `COCc1ccc(CN2CCC(Oc3ccc(C(=O)NCc4ccccn4)cc3)CC2)o1`, for which the activity change, negative = inhibition was -5.9%.

As to `COc1ccc(CNC(=O)c2cc3c(=O)[nH]c4ccc(C)cc4c3s2)c(OC)c1`, the activity change, negative = inhibition is 1.68%.
